In the supplement of paper PMC9694430:
Structures can show the parent of a compound that is named as a salt.

Key:
Assay in all cases: thermal shift delta Tm vs DMSO control; higher = stronger stabilization (binding)
Settings in all cases: 12.5 µM; protein concentration 2 µM
LOC_OS01G57100-cb003 = system: LOC_OS01G57100-cb003
Method in brief: (§1)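 The melting temperature shift given here is a triplicate mean, measured against protein that received only DMSO. Melting temperatures came from Boltzmann fits of differential scanning fluorimetry data on E. coli-expressed, purified rice kinase domain constructs. Each 19.5 μl well contained 2 μM kinase, 100 mM potassium phosphate pH 7.5, 150 mM NaCl, 10% glycerol, 5 × SYPRO Orange and compound in DMSO. Plates were scanned from 25°C to 95°C at 0.05°C/s.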

LOC_OS01G60330-cb001 = system: LOC_OS01G60330-cb001
Method in brief: as §1

LOC_OS01G60700-cb002 = system: LOC_OS01G60700-cb002
Method in brief: as §1

LOC_OS01G63280-cb003 = system: LOC_OS01G63280-cb003
Method in brief: as §1

LOC_OS01G67340-cb003 = system: LOC_OS01G67340-cb003
Method in brief: as §1

LOC_OS01G70970-cb002 = system: LOC_OS01G70970-cb002
Method in brief: as §1

LOC_OS02G07810-cb001 = system: LOC_OS02G07810-cb001
Method in brief: as §1

LOC_OS02G08530-cb003 = system: LOC_OS02G08530-cb003
Method in brief: as §1

LOC_OS02G14120-cb001 = system: LOC_OS02G14120-cb001
Method in brief: as §1

LOC_OS02G17970-cb001 = system: LOC_OS02G17970-cb001
Method in brief: as §1

Row | Structure (SMILES) | thermal shift delta Tm (LOC_OS01G57100-cb003) [°C] | thermal shift delta Tm (LOC_OS01G60330-cb001) [°C] | thermal shift delta Tm (LOC_OS01G60700-cb002) [°C] | thermal shift delta Tm (LOC_OS01G63280-cb003) [°C] | thermal shift delta Tm (LOC_OS01G67340-cb003) [°C] | thermal shift delta Tm (LOC_OS01G70970-cb002) [°C] | thermal shift delta Tm (LOC_OS02G07810-cb001) [°C] | thermal shift delta Tm (LOC_OS02G08530-cb003) [°C] | thermal shift delta Tm (LOC_OS02G14120-cb001) [°C] | thermal shift delta Tm (LOC_OS02G17970-cb001) [°C]
1 | Cc1cc(Nc2nc(N[C@@H](C)c3ccc(F)cc3)c(C#N)cc2F)n[nH]1 | 0.56 | 7.34 | 0.15 | 0.61 | -0.08 | 1.7 | 0.48 | 1.49 | 7.95 | 0.2
2 | CC(C)NC[C@@H](C(=O)N1CCN(c2ncnc3c2[C@H](C)C[C@H]3O)CC1)c1ccc(Cl)cc1 [Ipatasertib (GDC-0068)] | 0.44 | 0.84 | 1.12 | 0.25 | 0.25 | 0.4 | 0.82 | 0.31 | -0.01 | 0.06
3 | Oc1cccc(-c2nc(N3CCOCC3)c3oc4ncccc4c3n2)c1 | 1.36 | 1.6 | 1.37 | 0.94 | 0.14 | 0.33 | 0.91 | 0.91 | 0.49 | 0.74
4 | NC(=O)c1ncn([C@@H]2O[C@H](CO)[C@@H](O)[C@H]2O)c1N [AICAR (Acadesine)] | 1.35 | 0.61 | 0.92 | 0.73 | -0.25 | 0.13 | 1.21 | 0.52 | 0.21 | 0.71
5 | NCC(=O)Nc1ccc(-n2nc(C(F)(F)F)cc2-c2ccc3c(ccc4ccccc43)c2)cc1 | 0.88 | 4.36 | 0.02 | 3.67 | -0.53 | 0.2 | 0.25 | 0.42 | 1.29 | -0.34
6 | Nc1nc2cc(-c3ccc4ncc(C(=O)N5CCOCC5)n4c3)ccc2o1 [Serabelisib (INK-1117,MLN-1117,TAK-117)] | 1.55 | 0.93 | 0.36 | 0.07 | 1.26 | 1.33 | 0.05 | 1.17 | 2.02 | 0.23
7 | O=C(NOCCO)c1ccc2cncn2c1Nc1ccc(I)cc1F | 1.19 | -0.56 | 0.86 | 0.2 | -0.68 | -0.05 | 1.14 | 0.47 | -1.25 | 1.62
8 | OC(c1cc(-c2ccc(Cl)cc2)nc2ccccc12)C1CCCCN1 (stereo not given) [Vacquinol-1] | 2.48 | 1.32 | 1.39 | 0.78 | 1.06 | 0.39 | 0.67 | 0.72 | 0.39 | 0.79
9 | Oc1ccc(Nc2nc(-c3ccc(Cl)cc3)cs2)cc1 | -1.22 | 2.57 | -0.25 | 3.13 | 0.86 | 1.06 | 0.81 | -0.94 | 0.14 | -0.04
10 | Cc1nc(-c2cn3c(n2)-c2ccc(-c4cnn(C(C)(C)C(N)=O)c4)cc2OCC3)n(C(C)C)n1 [Taselisib (GDC 0032)] | 0.43 | 0.33 | 0.46 | 0.16 | 0.07 | 0.23 | 0.07 | 0.84 | 0.27 | 0.09
11 | Cc1c[nH]c(/C=C2\C(=O)Nc3ccccc32)c1CCC(=O)O | 0.49 | 11.5 | 0.67 | 0.07 | 3.1 | 5.88 | -0.06 | 3.9 | 1.56 | 0.22
12 | CC[C@H](CO)Nc1nc(NCc2ccccc2)c2ncn(C(C)C)c2n1 [Roscovitine (Seliciclib,CYC202)] | 0.43 | 0.99 | 0.89 | 0.16 | -0.54 | 0.28 | 0.93 | 0.8 | 0.04 | 0.31
13 | COc1cc2ncnc(Nc3ccc(O)c(Br)c3)c2cc1OC | 0.74 | 0.32 | 1.72 | 0.92 | 0.7 | 0.81 | 0.81 | 1.8 | 7.45 | 1.06
14 | CNC(=O)c1ccc(C)c(-n2c(C)cc(OCc3ccc(F)cc3F)c(Br)c2=O)c1 | 2.4 | 0.78 | 1.45 | 0.3 | -0.29 | 0.12 | 1.25 | 0.96 | 0.27 | 0.83
15 | Cc1ccc(NC(=O)c2ccc(CN3CCN(C)CC3)cc2)cc1Nc1nccc(-c2cccnc2)n1 [Imatinib Mesylate (STI571)] | 1 | 0.66 | 0.7 | 0.06 | -0.58 | -0.12 | 0.51 | 1.09 | 0.52 | 0.04
16 | COC(=O)Nc1ccc(-c2nc(N3CCOCC3)c3cnn(C4CCN(C(=O)OC)CC4)c3n2)cc1 | 2.22 | 0.77 | 0.54 | 0.41 | 0.13 | 0.2 | 0.91 | 0.58 | -0.24 | 0.43
17 | Cc1cc(Nc2cc(N3CCN(C)CC3)nc(/C=C/c3ccccc3)n2)n[nH]1 [ENMD-2076 L-(+)-Tartaric acid] | 1.16 | 8.71 | 1.16 | 0.86 | 1.45 | 3.09 | 0.04 | 2.96 | 7.86 | 0.95
18 | CCCCCCCCCCCCCCCCCCOP(=O)([O-])OC1CC[N+](C)(C)CC1 [Perifosine (KRX-0401)] | -2.51 | -0.68 | -0.73 | -3.09 | -1.14 | -3.45 | -0.99 | -1.07 | -2.06 | -0.45
19 | COc1nccnc1NS(=O)(=O)c1ccc(NC(=O)/C=C/c2ccc([N+](=O)[O-])s2)cc1 [Necrosulfonamide] | -1.39 | 1.46 | 1.17 | 0.16 | 0.36 | -0.61 | 1.4 | 0.83 | -0.66 | 2.48
